{"source": "the supplement of paper PMC4206461", "data": [{"test_system": "Pseudomonas aeruginosa PA14 dppA1-A5 penta mutant + pBBR5.DppA1 (PA14_58350)", "assay": "respiration area under curve with compound as sole nitrogen source, 24 h (OmniLog AUC (arbitrary units)); higher = more respiration / better utilisation as nitrogen source, active = 2000 or more", "protocol": "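Biolog Phenotype MicroArray plates PM6-PM8: each di/tripeptide is the sole nitrogen source. Tetrazolium reduction was read in the OmniLog for 24 h at 37°C and summarised as area under the respiration curve (arbitrary units). Values below 2000 count as no respiration. Strain is the SBP penta mutant complemented with DppA1 on a plasmid under its native promoter. Lys/His/Cys peptides are excluded.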", "values": [{"smiles": "C[C@H](N)C(=O)N[C@@H](Cc1ccc(O)cc1)C(=O)O", "note": "(plate: PM6)", "respiration area under curve": "5920 (active)"}, {"smiles": "CC[C@H](C)[C@H](NC(=O)CN)C(=O)O", "note": "(plate: PM8)", "respiration area under curve": "4580 (active)"}, {"smiles": "C[C@H](NC(=O)[C@@H](N)CCC(=O)O)C(=O)O", "note": "(plate: PM8)", "respiration area under curve": "7690 (active)"}, {"smiles": "CC[C@H](C)[C@H](N)C(=O)NCC(=O)O", "note": "(plate: PM6)", "respiration area under curve": "2560 (active)"}, {"smiles": "CC(C)[C@H](N)C(=O)N[C@H](C(=O)O)C(C)C", "note": "(plate: PM7)", "respiration area under curve": "6680 (active)"}, {"smiles": "CC[C@H](C)[C@H](N)C(=O)N[C@@H](Cc1ccc(O)cc1)C(=O)O", "note": "(plate: PM6)", "respiration area under curve": "655 (inactive)"}, {"smiles": "NC(N)=NCCC[C@H](N)C(=O)N[C@@H](Cc1ccc(O)cc1)C(=O)O", "note": "(plate: PM6)", "respiration area under curve": "8490 (active)"}]}, {"test_system": "Pseudomonas aeruginosa PA14 dppBCDF deletion mutant", "assay": "respiration area under curve with compound as sole nitrogen source, 24 h (OmniLog AUC (arbitrary units)); higher = more respiration / better utilisation as nitrogen source, active = 2000 or more; extreme values may be limits of the assay", "protocol": "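Biolog Phenotype MicroArray plates PM6-PM8: each di/tripeptide is the sole nitrogen source. Tetrazolium reduction was read in the OmniLog every 15 min for 24 h at 37°C and summarised as area under the respiration curve (arbitrary units). Values below 2000 count as no respiration. Strain is the dipeptide ABC transporter deletion mutant.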", "values": [{"smiles": "CC(C)CC(N)C(=O)NC(Cc1c[nH]c2ccccc12)C(=O)O", "note": "(configuration not stated) (plate: PM7)", "respiration area under curve": "7610 (active)"}, {"smiles": "CC(C)[C@H](NC(=O)[C@@H](N)CC(=O)O)C(=O)O", "note": "(plate: PM6)", "respiration area under curve": "524 (inactive)"}, {"smiles": "CSCC[C@H](N)C(=O)NCC(=O)O", "note": "(plate: PM7)", "respiration area under curve": "33.2 (inactive)"}, {"smiles": "CC[C@H](C)[C@H](NC(=O)[C@H](C)N)C(=O)O", "note": "(plate: PM8)", "respiration area under curve": "1150 (inactive)"}, {"smiles": "NCC(=O)N1CCC[C@H]1C(=O)O", "note": "(plate: PM6)", "respiration area under curve": "0 (inactive)"}, {"smiles": "N[C@@H](CC(=O)O)C(=O)N[C@@H](CCC(=O)O)C(=O)O", "note": "(plate: PM6)", "respiration area under curve": "0 (inactive)"}, {"smiles": "CSCC[C@H](NC(=O)[C@@H](N)CCCN=C(N)N)C(=O)O", "note": "(plate: PM6)", "respiration area under curve": "9400 (active)"}, {"smiles": "CC(NC(=O)C(N)CC(=O)O)C(=O)O", "note": "(configuration not stated) (plate: PM8)", "respiration area under curve": "12.2 (inactive)"}, {"smiles": "NC(=O)CC[C@H](N)C(=O)NCC(=O)O", "note": "(plate: PM6)", "respiration area under curve": "2500 (active)"}, {"smiles": "C[C@H](N)C(=O)N[C@@H](Cc1ccc(O)cc1)C(=O)O", "note": "(plate: PM6)", "respiration area under curve": "4510 (active)"}, {"smiles": "CC[C@H](C)[C@H](NC(=O)CN)C(=O)O", "note": "(plate: PM8)", "respiration area under curve": "1250 (inactive)"}, {"smiles": "CSCCC(N)C(=O)NC(CCCN=C(N)N)C(=O)O", "note": "(configuration not stated) (plate: PM7)", "respiration area under curve": "13000 (active)"}, {"smiles": "C[C@@H](O)[C@H](N)C(=O)N[C@@H](CO)C(=O)O", "note": "(plate: PM8)", "respiration area under curve": "0 (inactive)"}, {"smiles": "CSCC[C@H](N)C(=O)N[C@@H](CCC(=O)O)C(=O)O", "note": "(plate: PM7)", "respiration area under curve": "0 (inactive)"}, {"smiles": "C[C@H](NC(=O)[C@@H](N)CCC(=O)O)C(=O)O", "note": "(plate: PM8)", "respiration area under curve": "51.5 (inactive)"}, {"smiles": "CC(C)C[C@H](N)C(=O)N[C@@H](Cc1ccccc1)C(=O)O", "note": "(plate: PM6)", "respiration area under curve": "3930 (active)"}, {"smiles": "C[C@H](NC(=O)CCN)C(=O)O", "note": "(plate: PM8)", "respiration area under curve": "0 (inactive)"}, {"smiles": "C[C@@H](O)[C@H](N)C(=O)N[C@@H](CC(=O)O)C(=O)O", "note": "(plate: PM8)", "respiration area under curve": "0 (inactive)"}, {"smiles": "CC[C@H](C)[C@H](NC(=O)[C@@H](N)CCCN=C(N)N)C(=O)O", "note": "(plate: PM6)", "respiration area under curve": "8310 (active)"}, {"smiles": "CSCC[C@H](NC(=O)CN)C(=O)O", "note": "(plate: PM6)", "respiration area under curve": "0 (inactive)"}, {"smiles": "N[C@@H](Cc1ccc(O)cc1)C(=O)N[C@@H](Cc1ccccc1)C(=O)O", "note": "(plate: PM7)", "respiration area under curve": "3450 (active)"}, {"smiles": "CC[C@H](C)[C@H](N)C(=O)NCC(=O)O", "note": "(plate: PM6)", "respiration area under curve": "0 (inactive)"}, {"smiles": "C[C@@H](N)C(=O)NCC(=O)NCC(=O)O", "note": "(plate: PM8)", "respiration area under curve": "0 (inactive)"}, {"smiles": "CC(C)[C@H](N)C(=O)N[C@H](C(=O)O)C(C)C", "note": "(plate: PM7)", "respiration area under curve": "1580 (inactive)"}, {"smiles": "NCC(=O)NCC(=O)N[C@@H](Cc1ccccc1)C(=O)O", "note": "(plate: PM8)", "respiration area under curve": "0 (inactive)"}, {"smiles": "N[C@@H](CCC(=O)O)C(=O)N[C@@H](Cc1c[nH]c2ccccc12)C(=O)O", "note": "(plate: PM6)", "respiration area under curve": "728 (inactive)"}, {"smiles": "O=C(O)CC(NC(=O)C1CCCN1)C(=O)O", "note": "(configuration not stated) (plate: PM7)", "respiration area under curve": "0 (inactive)"}, {"smiles": "CSCC[C@H](N)C(=O)N[C@@H](Cc1c[nH]c2ccccc12)C(=O)O", "note": "(plate: PM7)", "respiration area under curve": "2520 (active)"}, {"smiles": "CC[C@H](C)[C@H](N)C(=O)N[C@@H](Cc1ccc(O)cc1)C(=O)O", "note": "(plate: PM6)", "respiration area under curve": "11 (inactive)"}, {"smiles": "N[C@@H](CC(=O)O)C(=O)N[C@@H](CC(=O)O)C(=O)O", "note": "(plate: PM6)", "respiration area under curve": "12.5 (inactive)"}, {"smiles": "NC(N)=NCCC[C@H](N)C(=O)N[C@@H](Cc1ccc(O)cc1)C(=O)O", "note": "(plate: PM6)", "respiration area under curve": "8750 (active)"}, {"smiles": "N[C@@H](CO)C(=O)N1CCC[C@H]1C(=O)O", "note": "(plate: PM7)", "respiration area under curve": "0 (inactive)"}, {"smiles": "CC(C)[C@H](N)C(=O)N1CCC[C@H]1C(=O)O", "note": "(plate: PM8)", "respiration area under curve": "0 (inactive)"}, {"smiles": "CC(C)[C@H](N)C(=O)N[C@@H](Cc1ccc(O)cc1)C(=O)O", "note": "(plate: PM7)", "respiration area under curve": "3890 (active)"}, {"smiles": "CC(C)C[C@H](NC(=O)[C@H](CC(C)C)NC(=O)[C@@H](N)CC(C)C)C(=O)O", "note": "(plate: PM8)", "respiration area under curve": "1800 (inactive)"}]}]}
